Here are results for 25 compounds from PubChem BioAssay (NCATS).

Assay [1] is described as follows: Confirmatory qHTS for VERO E6 Cytotoxicity Assay: Counterscreen for SARS-CoV-2 CPE Assay (AID 1508605; calls by dose curve; further: nearly all actives have a fitted effect of over 60% in size; further: potency means the concentration at half of the fitted maximal effect). Background: In qHTS, concentration-response curves come from the screen itself.
A short description of assay [2]: Confirmatory qHTS for activators (rescue) of SARS-CoV-2 Cytopathic Effect (CPE) (AID 1508606; calls by dose curve; further: potency means the concentration at half of the fitted maximal effect; nearly all actives have a fitted effect of over 70% in size).
Assay [3] in a line: Primary qHTS for inhibitors of SARS-S pseudo-typed particle cell entry (AID 1479145; calls by dose curve; further: on the % scale 0 is the no-effect control and ±100 the full control effect; nearly all actives have a fitted effect of over 45% in size).
Assay [4] in a line: Primary qHTS for Huh7 cytotoxicity: counterscreen for inhibitors of MERS-S pseudotyped particle cell entry (AID 1479147; calls by dose curve). The following applies: outcome: dose series up to 57.1 µM unless noted.
Assay [5] can be described thus: Primary qHTS for inhibitors of MERS-S pseudo-typed particle cell entry (AID 1479149; calls by dose curve; further: nearly all actives have a fitted effect of over 60% in size).
Assay [6] in a line: Primary qHTS for Vero E6 cytotoxicity: counterscreen for inhibitors of SARS-S pseudo-typed particle cell entry (AID 1479150; calls by dose curve). As to conditions: outcome: dose series up to 57.1 µM unless noted.
The nature of assay [7]: AP1 Signaling Pathway (AID 357; active means well fitted curve in either direction with a large enough effect, not every such curve was filed as active;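 further: ME-180 reporter cells stimulated with EGF at its EC50 level; on the % scale 0 is the no-effect control and ±100 the full control effect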). The procedure, abridged: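 Modulation of EGF-driven AP-1 transcription was assessed with a beta-lactamase reporter in ME-180 cells. Compound and EC50 EGF were co-incubated 5 hours at 37 °C before 2.5-hour CCF4 loading at room temperature and dual-emission reading.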
A short description of assay [8]: NFAT Signaling Pathway (AID 444; active means well fitted curve in either direction with a large enough effect, not every such curve was filed as active;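 further: carbachol stimulus at about its EC50 of 1 µM final; on the % scale 0 is the no-effect control and ±100 the full control effect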). As to conditions: Jurkat NFAT-bla M1, carbachol, beta-lactamase ratio, 5 h. The procedure, abridged:
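Read-out: CCF4 FRET ratio (460 nm/530 nm) after 1 h RT dye loading, used for %activity and AC50 from titration series. Cells: Jurkat NFAT-β-lactamase/M1 line, treated with compound plus 1 uM carbachol for 5 h, 37 °C.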

A short description of assay [9]: Stat Signaling Pathway (AID 446; active means well fitted curve in either direction with a large enough effect, not every such curve was filed as active;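 further: ME-180 cervical cancer cells given 40 pM IL-6 alongside compound; SIE-controlled beta-lactamase reporter measured as 460/530 nm FRET emission ratio; on the % scale 0 is the no-effect control and ±100 the full control effect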). The method, boiled down:
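Screening format detects activators and inhibitors alike: ME-180 SIE-bla cells stimulated at 40 pM IL-6 for 5 hrs with compound, then dual-emission beta-lactamase read at 405 nm excitation.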

The target in assay [10] is Glucocorticoid receptor (Homo sapiens) (UniProt P04150). Put plainly: GR-GFP Redistribution (AID 450;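 active means compounds whose dose series gives a full or clear partial fitted curve of increased nuclear translocation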; further: potency means the concentration at half of the fitted maximal effect). As to conditions: U2OS GR-GFP nuclear translocation, laser cytometry, 2 h.
For assay [11], the target named is Cytochrome P450 3A4 (Homo sapiens) (UniProt P08684). Put plainly: qHTS Assay for Inhibitors and Substrates of Cytochrome P450 3A4 (AID 884). Further: nearly all actives have a fitted effect of over 50% in size. Further: potency means the concentration at half of the fitted maximal effect. On activity change, negative = inhibition: on the % scale 0 is the no-effect control and ±100 the full control effect. The method, boiled down:
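20 nM human CYP3A4 with 25 uM Luciferin-PPXE (at KM) in 200 mM KPO4, preincubated 10 min with compound; NADPH regeneration started a 60 min RT reaction. Luciferin detected by luminescence, normalized to 57 uM ketoconazole as full inhibition.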

The test system of assay [12] is Zika virus NS2B-NS3 protease. Briefly: Primary screen GU AMC qHTS for Zika virus inhibitors (AID 1347154).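 Further: 0% = no-inhibitor control and -100% = no-enzyme control; nearly all actives have a fitted effect of over 70% in size.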 The method, boiled down: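 Fluorogenic AMC-substrate cleavage by noncovalent NS2B-NS3 protease complex (25 nM, pH 8.0 Tris buffer with Tween 20) followed for 15 minutes at room temperature (~20% conversion). Percent inhibition from ex340/em450 signal change, fitted by 4-parameter Hill equation.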

A short description of assay [13]: Tertiary RLuc qRT-PCR qHTS assay for Zika virus inhibitors (AID 1347169). Further: nearly all actives have a fitted effect of over 55% in size. Further: potency means the concentration at half of the fitted maximal effect. The method, boiled down: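 Vero cells (1,000 per well) plated overnight at 37 degrees C, treated with compound in DMSO, then infected with recombinant ZIKV-RLuc (Cambodian) at MOI 1-2 for 48-72 hrs. Live-cell Renilla luciferase substrate added; luminescence read after 1-1.5 hrs.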
A general note: In qPCR the cycle at which signal appears reflects the starting amount.

Assay [14] in a line: Primary qHTS for small molecule stabilizers of the endoplasmic reticulum resident proteome: Secreted ER Calcium Modulated Protein (SERCaMP) assay (AID 1508630). Further: potency means the concentration at half of the fitted maximal effect. The method, boiled down: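 GLuc-SERCaMP-expressing SH-SY5Y cells, pretreated 16 h with compound, are challenged with thapsigargin to empty ER calcium stores; after 4 h, coelenterazine is added directly to the medium and luminescence is imaged.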

The target of assay [15] is Catechol O-methyltransferase (Homo sapiens) (UniProt P21964). Briefly: Confirmatory Screen for Target Class Profiling of Small Molecule Inhibitors of Methyltransferases (AID 1745852). The following applies: MTase-Glo luminescence, SAH detection, recombinant enzyme; measured here: COMT max response; stronger effect = lower value.
Assay [16] addresses Phenylethanolamine N-methyltransferase (Homo sapiens) (UniProt P11086). The description is as above. The following applies: MTase-Glo luminescence, SAH detection, recombinant enzyme; measured here: PNMT max response; stronger effect = lower value.
Assay [17] is described as follows: qHTS Assay for Lipid Storage Modulators (AID 1519; calls by dose curve). The following applies: Drosophila S3 cells, BODIPY lipid droplet/cell ratio, laser cytometry, cells loaded with oleic acid. The procedure, abridged: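 Cells seeded at 5,000 per well were treated with compounds over a concentration series and loaded with oleic acid (400 uM, as added). Lipid droplet fluorescence (488 nm excitation, 500-530 nm channel) was read by laser-scanning cytometry and normalized to 20 uM Triacsin C.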

Assay [18] can be described thus: qHTS to identify inhibitors of the type 1 interferon - major histocompatibility complex class I in skeletal muscle: primary screen against the NCATS Mechanism Interrogation Plate v5.0 (MIPE) Libary (AID 1347411). Further: nearly all actives have a fitted effect of over 65% in size. Further: potency means the concentration at half of the fitted maximal effect.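 On activity change, negative = inhibition: plate controls were vehicle for no effect and reference inhibitor for full effect.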 The method, boiled down: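 Cells were genome-edited human myoblasts carrying a HiBit tag on endogenous HLA-B. They were treated with IFN-beta (4.0 ng/ml) and titrated compounds (top 46 uM) for 24 hrs before lytic HiBiT detection.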

A further assay deals with HEK293T. Put plainly: qHTS assay to identify novel small-molecules to repurpose for Merkel cell carcinoma treatment (AID 1296009). Further: nearly all actives have a fitted effect of over 60% in size. The following applies: MCC and control cell lines, CellTiter-Glo viability, 72 h; at 44.8 µM (top of the series) unless noted. The procedure, abridged: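 After compound transfer in DMSO, plates were kept 72 hr at 37 degree celsius. Luminescent ATP signal from CellTiter-Glo served as viability measure, normalized against DMSO and no-cell controls.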

A short description of assay [19]: qHTS assay to identify inhibitors of the type 1 interferon - major histocompatibility complex class I in skeletal muscle: Counter screen cell viability and HiBit confirmation (AID 1347412). Further: nearly all actives have a fitted effect of over 60% in size. Further: potency means the concentration at half of the fitted maximal effect. As to conditions: iHSKM muscle cells + IFN-b, HiBiT or CellTiter-Glo, 24 h; Potency: HiBiT; Viability, at 45.9 µM (top of the series). The method, boiled down:
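HLA-B*08:01–HiBiT knock-in immortalized human myoblasts (C25cl48) stimulated with 4.0 ng/ml human IFN-beta and dosed with compound in a 12-point 1:3 titration (top final 46 uM). After 24 hrs at 37 C, HiBiT lytic luminescence or CellTiter Glo ATP read out.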

Inconclusive results are not listed. The source made the active and inactive calls. Unless noted, the call rests on the fitted dose curve; in most records, active means well fitted curve in the direction sought with a large enough effect; inconclusive means small, poorly fitted or top-dose-only effect, or another doubt; inactive means no such curve, though single readings can be large; an effect the other way counts as inactive or inconclusive. Where only a bound is given, the exact number is not on record here.

Phenylethanolamine N-methyltransferase (Homo sapiens), sequence (P11086 whole entry, looked up): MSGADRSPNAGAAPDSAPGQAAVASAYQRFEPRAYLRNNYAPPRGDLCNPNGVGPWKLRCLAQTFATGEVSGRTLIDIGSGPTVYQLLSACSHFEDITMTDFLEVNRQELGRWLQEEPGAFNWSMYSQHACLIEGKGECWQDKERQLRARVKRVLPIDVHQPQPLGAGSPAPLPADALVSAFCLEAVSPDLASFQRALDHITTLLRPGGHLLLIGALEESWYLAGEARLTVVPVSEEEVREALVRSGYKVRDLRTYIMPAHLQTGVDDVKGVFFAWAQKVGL
Glucocorticoid receptor (Homo sapiens), sequence (P04150 whole entry, looked up): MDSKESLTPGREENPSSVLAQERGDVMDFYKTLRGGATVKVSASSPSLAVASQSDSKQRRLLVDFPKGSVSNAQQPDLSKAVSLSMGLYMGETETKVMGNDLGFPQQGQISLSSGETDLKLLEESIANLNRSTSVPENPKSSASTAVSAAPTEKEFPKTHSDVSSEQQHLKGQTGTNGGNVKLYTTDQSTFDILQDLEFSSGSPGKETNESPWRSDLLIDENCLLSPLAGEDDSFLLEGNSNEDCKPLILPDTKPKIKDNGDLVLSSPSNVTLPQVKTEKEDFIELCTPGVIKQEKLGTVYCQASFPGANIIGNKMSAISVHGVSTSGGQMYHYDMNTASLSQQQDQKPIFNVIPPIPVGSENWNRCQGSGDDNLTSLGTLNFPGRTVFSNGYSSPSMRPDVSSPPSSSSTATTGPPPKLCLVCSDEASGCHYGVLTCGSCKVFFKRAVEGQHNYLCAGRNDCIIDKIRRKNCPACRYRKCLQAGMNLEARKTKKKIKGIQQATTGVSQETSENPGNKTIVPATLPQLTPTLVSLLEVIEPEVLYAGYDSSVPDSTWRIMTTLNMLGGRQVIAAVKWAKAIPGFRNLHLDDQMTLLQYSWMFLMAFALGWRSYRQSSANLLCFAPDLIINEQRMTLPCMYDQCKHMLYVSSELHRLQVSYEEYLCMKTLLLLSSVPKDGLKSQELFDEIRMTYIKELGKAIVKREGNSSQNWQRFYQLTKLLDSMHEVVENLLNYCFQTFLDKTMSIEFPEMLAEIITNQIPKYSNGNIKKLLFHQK
Catechol O-methyltransferase (Homo sapiens), sequence (P21964 whole entry, looked up): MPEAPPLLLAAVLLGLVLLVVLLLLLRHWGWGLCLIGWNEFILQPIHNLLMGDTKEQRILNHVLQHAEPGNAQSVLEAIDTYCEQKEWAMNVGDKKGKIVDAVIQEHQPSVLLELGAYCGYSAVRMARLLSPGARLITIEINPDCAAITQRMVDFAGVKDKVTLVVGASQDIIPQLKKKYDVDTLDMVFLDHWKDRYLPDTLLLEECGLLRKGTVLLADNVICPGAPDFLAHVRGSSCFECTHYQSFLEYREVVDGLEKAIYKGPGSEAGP
Cytochrome P450 3A4 (Homo sapiens), sequence (P08684 whole entry, looked up): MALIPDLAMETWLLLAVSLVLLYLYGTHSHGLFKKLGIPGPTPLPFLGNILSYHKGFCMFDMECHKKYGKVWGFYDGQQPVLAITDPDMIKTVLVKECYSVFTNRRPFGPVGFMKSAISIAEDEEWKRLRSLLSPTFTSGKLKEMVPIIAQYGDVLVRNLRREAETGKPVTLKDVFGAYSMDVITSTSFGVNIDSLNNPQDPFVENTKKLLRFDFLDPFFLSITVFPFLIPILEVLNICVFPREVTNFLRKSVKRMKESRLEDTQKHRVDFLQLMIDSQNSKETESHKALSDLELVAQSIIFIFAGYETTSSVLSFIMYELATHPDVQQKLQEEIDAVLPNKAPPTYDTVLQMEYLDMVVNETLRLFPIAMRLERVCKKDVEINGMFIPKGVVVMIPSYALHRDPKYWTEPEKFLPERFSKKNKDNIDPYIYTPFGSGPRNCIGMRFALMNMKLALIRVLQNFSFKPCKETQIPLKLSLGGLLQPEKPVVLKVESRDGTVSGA

Turning to `Oc1ccc2c3c1O[C@H]1c4[nH]c5c(N=C=S)cccc5c4C[C@@]4(O)[C@@H](C2)N(CC2CC2)CC[C@]314`, the Potency entry in [1] is “inactive”. Moreover, in assay [2], the Potency was 10 µM (active).

Turning to `COc1ccc(CN(C(=O)[C@@H](N)Cc2c(C)cc(C(N)=O)cc2C)[C@@H](C)c2ncc(-c3ccccc3)[nH]2)cc1C(=O)O`, the Potency result in [3] and in assay [5] was “inactive” in each case. For the same compound, the outcome in [4] and in [6] was “inactive” each time.

`C=CCN1CCC2(C)c3cc(O)ccc3C[C@H]1[C@H]2C`: the outcome in [7] and in assay [9] was “inactive” throughout. Moreover, the activity change, negative = inhibition in assay [8] (at 38 µM (top of the series)) was -29.1% (inactive). In addition, the Potency in assay [10] was > 46 µM (inactive). The Potency entry in assay [11], in [12], in [13] and in assay [14] was “inactive” in each case.

Take `CN1CCc2cc3c(cc2C1C1OC(=O)c2c1ccc1c2OCO1)OCO3` (centres undefined): the Potency in assay [11] is 1.26 µM (active). The Potency entry in assay [12] and in assay [14] was “inactive” in each case.

Turning to `COc1cc(N2CCN(C)CC2)ccc1N`, the activity in assay [15] is -7.03%; in assay [16], -33.9%.

On to `CC1CCCC(=O)CCC/C=C/c2cc(O)cc(O)c2C(=O)O1` (centres undefined), for which, in [11], the Potency is 2 µM (active). For the same compound, the activity change, negative = inhibition in assay [17] (at 57.5 µM (top of the series)) was -7.32% (inactive). For the same compound, the max response in [17] (measured here: cell count channel max response) turned out to be 9.42%; in assay [17] (measured here: lipid channel max response), 4.67%.

For the compound `C[C@H]1O[C@@H](O[C@H]2CC[C@]3(CO)C4CC[C@]5(C)[C@@H](C6=CC(=O)OC6)CC[C@]5(O)[C@@H]4CC[C@H]3C2)[C@H](O)[C@H](O)[C@@H]1O[C@@H]1O[C@H](CO)[C@@H](O)[C@H](O)[C@H]1O` (some centres undefined), the values for the activity in assay [15] and in assay [16] were -90% and -1.28%, respectively.

In the case of `CN(C)c1cc2c(cc1Sc1nc3c(N)nccc3n1CCNCC(C)(C)C)OCO2`, in [2], the Potency is 2.24 µM (active). Moreover, the activity was -13.6% in assay [15] and -0.0762% in assay [16].

Turning to `CNc1ccc2oc(C[C@H]3O[C@@]4(CC[C@H]3C)O[C@H](C(C)C(=O)c3ccc[nH]3)[C@H](C)C[C@H]4C)nc2c1C(=O)O` (some centres undefined), the Potency in assay [13] was 0.658 µM (active).

As for `CC1=CC(=O)[C@@H](O)[C@]2(C)C3[C@@H](O)[C@@H]4OC(=O)[C@@H]([C@H]4C)[C@]3(C)C(=O)C[C@@H]12` (some centres undefined), the Potency in assay [1] is 2.24 µM (active).

On to `CC(=O)OC[C@]12C[C@H](OC(=O)CC(C)C)C(C)=C[C@H]1O[C@@H]1[C@H](O)[C@@H](O)[C@@]2(C)[C@]12CO2`, for which, in assay [1], the Potency was 0.113 µM (active).

As for `C[C@@H]1CN(Cc2ccc(F)cc2)CCN1C(=O)COc1ccc(Cl)cc1NC(N)=O`, in [18], the Potency entry is “inactive”.

For the compound `CN1CCN(c2nc3ccccc3nc2Cl)CC1`, in the assay on HEK293T, the outcome is “inactive”.

As for `C=C1C[C@]2(O)[C@@]3(C)CCC(=O)C(C)(C)C3=C(O)C(=O)[C@@]2(C)[C@@H]2C(=O)O[C@@](C)(C(=O)OC)C(=O)[C@@]12C`, the outcome in the assay with HEK293T is “inactive [at 17.4 µM]”.

Take `CC(=O)O[C@H]1CC[C@H]2[C@@H]3CC[C@H]4CC(=O)C=C(C)[C@]4(C)[C@H]3CC[C@]12C`: the Potency result in [3] and in assay [5] was “inactive” throughout. The outcome in assay [4] and in [6] was “inactive” throughout.

For `C=C(C)[C@@H]1[C@H]2OC(=O)[C@H]1[C@]1(O)C[C@H]3O[C@]34C(=O)O[C@H]2[C@]14C`, the outcome in the assay with HEK293T is “inactive”.

In the case of `Cc1sc2c(c1C)C(c1ccc(Cl)cc1)=N[C@@H](CC(N)=O)c1nnc(C)n1-2`, the Potency result in [19] was “inactive”.

As for `C[C@H]1CCC/C=C/C2C[C@H](O)C[C@H]2[C@H](O)/C=C/C(=O)O1` (some centres undefined), the Potency entry in [12] is “inactive”. In addition, the results for the Potency in assay [18], in assay [14] and in assay [19] were 0.147 µM (active), 0.316 µM (active) and 0.14 µM (active), respectively.

For `CN(C)[C@@H]1C(=O)C(C(N)=O)=C(O)[C@@]2(O)C(=O)C3=C(O)c4c(O)ccc(Cl)c4[C@@](C)(O)C3C[C@@H]12` (some centres undefined), the outcome in assay [7] and in [9] was “inactive” in each case. The activity change, negative = inhibition in assay [8] (at 17.2 µM (top of the series)) is 0.867% (inactive). Besides, in assay [10], the Potency was > 20.6 µM (inactive).

In the case of `CCCCN1[C@@H]2CC[C@H]1CC(OC(c1ccc(F)cc1)c1ccc(F)cc1)C2` (some centres undefined), the Potency in assay [2] is 5.01 µM (active). Also, the activity in assay [15] came to 0.354%; in [16], 3.98%.

As for `C[C@@]1(CO)[C@H](O)CC[C@@]2(C)[C@H]1CC[C@H]1C[C@@H]3C[C@@]12CC[C@]3(O)CO`, the outcome in assay [7] and in assay [9] was “inactive” each time. Besides, the Potency in [10] was > 20.6 µM (inactive). Moreover, the Potency entry in assay [12] and in assay [14] was “inactive” in each case.

For `CN[C@@H]1C[C@H]2O[C@@](C)([C@@H]1OC)n1c3ccccc3c3c4c(c5c6ccccc6n2c5c31)C(=O)NC4`, the figures for the Potency in assay [18] and in [19] were 0.829 µM (active) and 0.198 µM (active), respectively.

Regarding `C=C(CO)C(=O)O[C@H]1CC(=C)[C@@H]2C[C@H](O)C(=C)[C@@H]2[C@H]2OC(=O)C(=C)[C@@H]21`, the activity was -80.9% in [15] and -8.66% in [16].

With `C=C1[C@@H](C)[C@H]2[C@H](Cc3ccccc3)NC(=O)[C@]23[C@H](OC(C)=O)/C=C/[C@](C)(O)C(=O)[C@@H](C)C/C=C/[C@H]3[C@@H]1O`, the Potency entry in [12] and in assay [14] was “inactive” throughout.

Regarding `N#Cc1cn([C@@H]2O[C@H](CO)[C@H](O)[C@@H]2O)c2ncnc(N)c12`, the activity was -98.2% in assay [15] and -99.9% in [16].
